NTMT1 inh – Primary qHTS for Inhibitors of N-terminal methyltransferase 1 (NTMT1): MTaseGlo Assay. 59,000 tested, 2.5% active. Potency, µM (highest dose often 114 µM), hits mostly inhibitors. NTMT1 MTase-Glo SAH luminescence, purified enzyme. AID 1645870, 2021. N-terminal Xaa-Pro-Lys N-methyltransferase 1 (Homo sapiens), Q9BV86; also: nearly all actives have a fitted effect of over 65% in size
Target sequence (Q9BV86 whole entry, looked up): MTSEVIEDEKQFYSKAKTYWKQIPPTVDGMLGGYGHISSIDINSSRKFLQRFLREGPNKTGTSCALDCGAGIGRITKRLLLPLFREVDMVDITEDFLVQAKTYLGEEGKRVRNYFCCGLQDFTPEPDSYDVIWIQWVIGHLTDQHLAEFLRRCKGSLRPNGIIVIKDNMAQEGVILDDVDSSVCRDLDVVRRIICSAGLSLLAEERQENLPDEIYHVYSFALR
GPR32 ag – qHTS for Agonists of Human Resolvin D1 Receptor DRV1; Probable G-protein coupled receptor 32 (Homo sapiens), O75388; activation, % at 76.9 µM; 48,000 tested, 2.5% active; CHO-K1 GPR32 beta-arrestin PathHunter luminescence, 90 min; zero percent set by DMSO-only wells;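 active = activation of at least 60% and not above a set upper limit, about 1 call in 100 departs from these limits; inconclusive = activation of 40% to 60%, or above that upper limit; inactive = activation under 40%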
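Beta-arrestin recruitment read-out: luminescence from complemented beta-Gal in CHO-K1 GPR32 PathHunter cells, measured 1 h after detection reagent at ambient temperature following 90 min compound exposure at 37 °C; DMSO served as basal (EC0) control.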
TSG101-PTAP inh – qHTS Validation Assay for Inhibitors of HIV-1 Budding by Blocking the Interaction of PTAP/TSG101: Sytravon Library Screen; Fluorescence polarization, FITC-PTAP peptide/Tsg101, 20 min; Potency, µM (series often up to 115 µM), most hits filed as inhibitors; AID 1347069, 2019; Tumor susceptibility gene 101 protein (Homo sapiens), Q99816; 44,000 tested, under 10 active
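Fluorescence polarization binding of Tsg101 binding domain (10 uM final) to FITC-labeled PTAP-motif peptide (50 nM final) in HEPES pH 7.5/NaCl/Tween 20/EDTA/TCEP buffer; 20 min at r.t. Actives by curve class, <25 µM, efficacy <60% inhibition.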
OvCa metastasis – Primary qHTS assay for Inhibitors of ovarian cancer metastasis using an organotypic tumor microenvironment (TME) model | Potency, µM (highest dose often 45.8 µM), usual class: inhibitors | SKOV3ip1-GFP adhesion/invasion on 3D omental model, fluorescence | 46,000 tested, 0.1% active; also: nearly all actives have a fitted effect of over 65% in size
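A 3D layer of primary human omental fibroblasts, mesothelial cells, fibronectin and collagen I, grown 48 hr, received SKOV3ip1-GFP cells in serum-free medium plus compounds at 0.36-46 umol/L. After 2 hr RT and 16 hr 37 C, fixed adherent GFP cells were counted; normalized to DMSO and tomatine.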
GALK inh – qHTS Assay for Inhibitors of Human Galactokinase (GALK): NCGC Sytravon Library Screen | Potency, µM (top dose mostly 57.5 µM), actives largely listed as inhibitors | 44,000 tested, under 10 active | P51570 | recombinant GALK, Kinase-Glo ATP luminescence, 1 h
Target sequence (P51570 whole entry, looked up): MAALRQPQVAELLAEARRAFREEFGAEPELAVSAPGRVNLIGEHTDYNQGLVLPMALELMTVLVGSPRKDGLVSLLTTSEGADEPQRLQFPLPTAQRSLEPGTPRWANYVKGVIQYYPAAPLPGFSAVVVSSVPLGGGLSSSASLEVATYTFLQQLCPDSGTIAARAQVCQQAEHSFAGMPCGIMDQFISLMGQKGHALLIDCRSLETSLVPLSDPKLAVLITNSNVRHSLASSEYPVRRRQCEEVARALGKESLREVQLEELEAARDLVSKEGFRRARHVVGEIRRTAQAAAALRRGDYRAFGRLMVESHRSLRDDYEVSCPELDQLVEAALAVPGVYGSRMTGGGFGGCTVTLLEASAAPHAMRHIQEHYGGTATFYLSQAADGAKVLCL
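5 nM GALK; 35 uM ATP; 100 uM D-galactose; 20 mM HEPES pH 8.0, 5 mM MgCl2, 60 mM NaCl, 1 mM DTT, 0.01% BSA; 1 h RT; Kinase-Glo Plus luminescence.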
B2AR arrestin ag – qHTS assay of beta-arrestin-biased ligands of beta2-adrenergic receptor: NCGC Sytravon Library Screen; HTLA Tango cells, beta-arrestin recruitment, luciferase luminescence, 18 h; Potency, µM (series often up to 46.1 µM), actives largely listed as activators; 44,000 tested, under 10 active
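Tango cells expressing recombinant beta2-AR and beta-arrestin were treated with compounds (up to 46 microM titration) in DMEM with 1% FBS for 18 hr at 37 degrees C. Beta-arrestin recruitment drove tTA-dependent luciferase, read by luminescence; curves were fitted and classed.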
Sfp qHTS opt – qHTS Assay for Inhibitos of Bacillus subtilis Sfp phosphopantetheinyl transferase (PPTase): Chemistry Optimization Followup. Potency, µM (highest dose often 114 µM), actives largely listed as inhibitors. 230 tested, 78% active. shares compounds with NTMT1 inh. AID 540350, 2011. purified Sfp PPTase enzyme activity, qHTS
HM489 growth – qHTS for Inhibitos of Bacillus subtilis Sfp phosphopantetheinyl transferase (PPTase): Chemistry Optimization Followup in B. Subtilis HM489. 220 tested, 50% active. shares compounds with NTMT1 inh. B. subtilis HM489 (acpS-) growth, BacTiter-Glo, 5 h. AID 540353, 2011. Potency, µM (highest dose often 114 µM), usual class: inhibitors
Sfp gel opt – Gel-Based Assay for Inhibitos of Bacillus subtilis Sfp phosphopantetheinyl transferase (PPTase): Chemistry Optimization Followup; purified Sfp PPTase, gel-based product detection; Potency, µM (top dose mostly 250 µM), actives largely listed as inhibitors; shares compounds with NTMT1 inh; 220 tested, 54% active
Sfp inh gel – qHTS Assay for Inhibitors of Bacillus subtilis Sfp phosphopantetheinyl transferase (PPTase): Gel Based Assay; Potency, µM (doses to about 250 µM), hits mostly inhibitors; shares compounds with NTMT1 inh; purified Sfp PPTase, gel-based product detection; 45 tested, 90% active
Sfp inh SAR2 – qHTS Assay for Inhibitors of Bacillus subtilis Sfp phosphopantetheinyl transferase (PPTase): SAR Round 2; purified Sfp enzyme, PPTase activity, qHTS; shares compounds with NTMT1 inh; 230 tested, 87% active; Potency, µM (doses to about 57.1 µM), most hits filed as inhibitors
hGST ctr – qHTS Assay for Inhibitors of Bacillus subtilis Sfp phosphopantetheinyl transferase (PPTase): SAR in hGST A1-1; shares compounds with NTMT1 inh; hGST A1-1 enzyme activity counter-screen, qHTS; Potency, µM (highest dose often 114 µM), hits mostly inhibitors; 55 tested, under 10 active
HSD17B4 inh – Extended Characterization of HPGD Inhibitors: Counterscreen Against HSD17b4; 230 tested, 10% active; AID 743187, 2013; purified HSD17B4, estradiol/NAD+, NADH fluorescence; Potency, µM (doses to about 57.1 µM), hits mostly inhibitors; shares compounds with NTMT1 inh
ALDH1A1 counter – Extended Characterization of HPGD Inhibitors: Counterscreen Against ALDH1A1. shares compounds with NTMT1 inh. recombinant ALDH1A1, NADH fluorescence, propionaldehyde/NAD+. Potency, µM (highest dose often 57.1 µM), hits mostly inhibitors. 230 tested, 93% active
Of the large screens only hits and unclear results are named; the others gave an inactive call (follow-up assays come after a bar, where shown). Sampled rows, rich in hits. Any-hit rate of the full collection: about 3.8%. Unless noted, calls follow the shape of the dose curve; as a rule, active = well fitted curve in the direction sought with a large enough effect; inconclusive = small, poorly fitted or top-dose-only effect, or another doubt; inactive = no such curve, though single readings can be large; an effect the other way counts as inactive or inconclusive.

O=C(Nc1ccccc1Br)N[C@@H]1CCN(c2ccc(C(F)(F)F)cn2)C1	none (no result: GPR32 ag, TSG101-PTAP inh, GALK inh, B2AR arrestin ag)
Cc1ccnc(NC(=S)N2CCN(c3ccc(Br)cc3)CC2)c1	NTMT1 inh inconclusive (no result: GPR32 ag, TSG101-PTAP inh, OvCa metastasis, GALK inh, B2AR arrestin ag) | Sfp qHTS opt 5.9µM | HM489 growth 24µM | Sfp gel opt 7.9µM | Sfp inh SAR2 1.8µM | HSD17B4 inh inactive | ALDH1A1 counter 3.4µM
Cc1ccnc(NC(=S)Nc2cccc(C(F)(F)F)c2)c1	none (no result: GPR32 ag, TSG101-PTAP inh, OvCa metastasis, GALK inh, B2AR arrestin ag) | Sfp qHTS opt 10µM | HM489 growth 12µM | Sfp gel opt inactive | Sfp inh gel inconclusive | Sfp inh SAR2 23µM | hGST ctr 0.21µM | HSD17B4 inh inactive | ALDH1A1 counter 22µM
Cc1ccnc(CC(=S)N2CCN(c3cccc(C(F)(F)F)c3)CC2)c1	none (no result: GPR32 ag, TSG101-PTAP inh, OvCa metastasis, GALK inh, B2AR arrestin ag) | Sfp qHTS opt 24µM | HM489 growth inconclusive | Sfp gel opt 10µM | Sfp inh SAR2 inconclusive | HSD17B4 inh inconclusive | ALDH1A1 counter 9.6µM
COc1ccc(CCNC(=O)CCn2c(=O)c3ccccc3n(Cc3ccc(Cl)cc3)c2=O)cc1OC	NTMT1 inh inconclusive
Cc1ccnc(NC(=O)N2CCN(c3cccc(C(F)(F)F)c3)CC2)c1	none (no result: GPR32 ag, TSG101-PTAP inh, OvCa metastasis, GALK inh, B2AR arrestin ag) | Sfp qHTS opt inactive | HM489 growth inconclusive | Sfp gel opt inactive | Sfp inh SAR2 inactive | HSD17B4 inh inactive | ALDH1A1 counter 11µM
COc1ccc(CC(=O)NCC(c2cccs2)S(=O)(=O)c2ccc(F)cc2)cc1 (stereo unspecified)	none
COc1cccc(N2CCN(c3ncnc4c3c(-c3ccccc3)cn4-c3cccc(C(F)(F)F)c3)CC2)c1	none
COc1ccc(NC(=O)CCc2nc3cccnc3n2-c2ccccc2)cc1Cl	none
Cc1cc(NC(=O)CCc2nc3cccnc3n2-c2ccccc2)ccc1Br	GPR32 ag 65.8
CC(=O)c1ccc(N2CCN(C(=S)Nc3cc(C)ccn3)CC2)cc1	NTMT1 inh inconclusive (no result: GPR32 ag, TSG101-PTAP inh, OvCa metastasis, GALK inh, B2AR arrestin ag) | Sfp qHTS opt 5.9µM | HM489 growth 17µM | Sfp gel opt 5µM | Sfp inh SAR2 1µM | HSD17B4 inh inconclusive | ALDH1A1 counter 7.6µM
Cc1cc2oc(=O)c(CC(=O)O)c(C)c2c2occ(-c3ccc(F)cc3)c12	NTMT1 inh 40µM
Cc1ccnc(NC(=S)N2CC3CN(c4cccc(C(F)(F)F)c4)CC3C2)c1 (stereo unspecified)	NTMT1 inh inconclusive (no result: GPR32 ag, TSG101-PTAP inh, OvCa metastasis, GALK inh, B2AR arrestin ag) | Sfp qHTS opt 3.7µM | HM489 growth 5.9µM | Sfp gel opt 4.8µM | Sfp inh gel 1.7µM | Sfp inh SAR2 0.73µM | hGST ctr inconclusive | HSD17B4 inh inactive | ALDH1A1 counter 7.6µM
COc1ccc(N2CCN(c3csc4ccc(Cl)cc4c3=O)CC2)cc1	none

High-throughput results deposited in PubChem BioAssay by National Center for Advancing Translational Sciences (NCATS).
